Measurements reported in PubChem BioAssay.
The source made the active and inactive calls. The rule behind the calls is not given here.

Experiment: inhibition of 3D7 malaria parasite growth – strain 3D7 (AID 2306);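 note: 0% = DMSO wells and 100% = chloroquine plus artemisinin control wells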
Conditions: P. falciparum 3D7 erythrocytic growth, LDH absorbance, 72 h; at 2 µM; active compounds read high

Growth inhibition, active:
COc1cccc(-n2ncc3c(N/N=C/c4ccc(CN(C)CCN(C)C)cc4)ncnc32)c1 100%
COc1cc(CCNCC(O)c2ccc([N+](=O)[O-])c(OCc3ccccc3)c2)cc(OC)c1OC (stereo not drawn) 98%
O=C(Nc1cccc(Cl)c1)c1cc2ccccc2cc1O 97%
CN(C)Cc1ccc(CNC2CCN(Cc3ccccc3Cl)CC2)cc1 82%
Cc1ccc(Cn2ccc3c4c(N)nc(N)nc4ccc32)cc1 99%
COc1cc(Nc2nccc(-c3c(-c4cccc(NC(=O)c5c(F)cccc5F)c4)nn4ncccc34)n2)cc(OC)c1OC 98%
Cn1cccc1C(=O)Nc1cccc(-c2nn3ccccc3c2-c2ccnc(Nc3ccc4c(c3)OCCO4)n2)c1 95%
O=C(Nc1ccccc1)Nc1cccc(-c2nn3c(OCCN4CCCC4)cccc3c2-c2ccncc2)c1 102%
COc1cccc(-c2nc(Nc3ccncc3)c3ncn(C)c3n2)c1 94%
CO/N=C(\C)c1ccc2c(c1)CCN(CCC1CCC(NC(=O)c3cccc(-c4noc(C)n4)c3)CC1)CC2 (stereo not drawn) 90%
Cc1[nH]nc2ccc(-c3cc(OC[C@@H](N)Cc4ccccc4)cnc3-c3cc4ccccc4s3)cc12 99%
Oc1ccc(CCNCCCCCNCCCc2ccc(Cl)cc2)cc1O 91%
Cc1cccc(Cn2ccc3c(N)nc(N)nc32)c1 82%
CCN(CC)CCCN(C(=O)Nc1cc(F)cc(F)c1)c1nc(-c2ccc(F)cc2)cs1 82%
CN(C)c1ccc(NC(=O)Nc2ccnc3ccccc23)cc1Br 98%
COc1cc(OC)cc(C(=O)Nc2nc(-c3ccc(NC(=O)c4ccccc4)cc3)cs2)c1 88%
CCc1cc2c3c(N)nc(N)nc3ccc2n1C(C)(C)C 99%
C[C@@H]1CN(c2ccc3[nH]cc(Sc4ccc(-c5cccs5)cc4)c3c2)C[C@H](C)N1 89%
NS(=O)(=O)c1cccc(N=Cc2c(O)[nH]c3ccc(S(=O)(=O)Cc4c(Cl)cccc4Cl)cc23)c1 92%
CN(c1ccc(NC(=O)Nc2cc(C(C)(C)C)on2)cc1)c1ccnc(NCCN2CCOCC2)n1 95%
N#Cc1cnc(Nc2ccc(Oc3ccccc3)cc2)nc1Nc1cccc(S(N)(=O)=O)c1 96%
CNC(=O)c1ccc(/C=C/C(=O)N2CCc3ccc(-c4ccccc4)cc3C2c2cccc(C(F)(F)F)c2)cc1 (stereo not drawn) 91%
CCn1c(-c2nonc2N)nc2c(-c3cc4ccccc4s3)ncc(C(=O)N3CCC(N)C3)c21 (stereo not drawn) 98%
N#Cc1ccc(C(=O)Nc2cc(-c3cccc(O)c3)cc3[nH]ncc23)cc1 90%
Cc1ccccc1Cn1ccc2c3c(N)nc(N)nc3ccc21 100%
O=C(Nc1ccc(OC2CCN(CC3CC3)CC2)c(Cl)c1)c1ccc2ncccc2c1 84%
CCN(CC)CCNC(=O)c1ccc(N=Cc2c(O)[nH]c3ccc(S(=O)(=O)Cc4c(Cl)cccc4Cl)cc23)cc1 100%
CCS(=O)(=O)c1ccc(OC)c(Nc2nccc(-c3c(-c4cccc(NC(=O)c5c(F)cccc5F)c4)nn4ncccc34)n2)c1 87%
COc1ccc(NC(=O)c2ccc(-c3cccc(OCc4ccccc4)c3)cc2)cc1N1CCN(C)CC1 85%
Brc1ccsc1-c1nc(NC2CCN(Cc3ccccc3)CC2)no1 80%
CCCCNC(=O)C1CCCN(C(=O)c2ccc(O)c(-c3ccc(Cl)c(Cl)c3)c2)C1 (stereo not drawn) 83%
CCc1cc(-c2n[nH]c(C(F)(F)F)c2-c2ccccc2)c(O)cc1OC 84%
O=C(O)c1ccc(-c2cnc3ccc(NC4CCC(O)CC4)nn23)cc1 (stereo not drawn) 98%
